Only some compounds are listed: those with a hit (about 8% of all), similar ones and a draw of the others.
Marburg entry inh: inhibitors of Marburg virus binding or cell entry | Marburg virus pseudotyped entry inhibition, cell reporter | Potency, µM (series often up to 37.8 µM), without a hit: top-dose activity change, negative = inhibition, most hits filed as inhibitors | hit rate 1.8% among 300,000; calls by dose curve; tested in HEK293 cells; further: potency means the concentration at half of the fitted maximal effect; on the % scale 0 is the no-effect control and ±100 the full control effect
LASV entry inh: Lassa virus entry inhibition; Lassa virus pseudotype entry inhibition, cell reporter; Potency, µM (titrated, usually from 37.9 µM), inactives show at the highest dose activity change, negative = inhibition, actives largely listed as inhibitors; hit rate 1.2% among 300,000; calls by dose curve; tested in HEK293 cells; further: potency means the concentration at half of the fitted maximal effect; on the % scale 0 is the no-effect control and ±100 the full control effect; nearly all actives have a fitted effect of over 50% in size
HCMV antiviral: inhibitors of human cytomegalovirus; hit rate 4.5% among 410,000; HFF cells, HCMV-luciferase reporter, 72 h; hits give low values; AID 1259415; activity change, negative = inhibition, % at 57.5 µM; in the data active means activity change below about -60%; inconclusive means no clear call, values can overlap the other calls; inactive means above about -39%; further: on the % scale 0 is the no-effect control and ±100 the full control effect
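HFF cells seeded 16 h at 37C, treated with compounds, infected with luciferase-reporter HCMV at MOI 1 PFU/cell; luciferase read at 72 h post infection, normalized to buffer-only and Salinomycin controls.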
SARS PLpro yeast: SARS-CoV PLP inhibition in yeast; S. cerevisiae expressing SARS-CoV PLpro, growth rescue; AID 485353; hit rate 0.19% among 330,000; Potency, µM (titrated, usually from 32.9 µM), without a hit: at the top dose activity, positive = growth rescue, hits mostly activators; calls by dose curve; further: potency means the concentration at half of the fitted maximal effect; 0% is about no effect; nearly all actives have a fitted effect of over 55% in size
HCV inh: HCV inhibition; Huh7.5.1 HCVcc-Cre infection, luciferase reporter, 44 h; Potency, µM (highest dose often 41.8 µM), inactives show top-dose activity change, negative = inhibition, hits mostly inhibitors; hit rate 3.4% among 340,000; AID 651820; active means well fitted inhibition curve with a large enough effect; inconclusive means small, poorly fitted or top-dose-only effect, or another doubt; inactive means no such curve, though single readings can be large or run the other way; further: potency means the concentration at half of the fitted maximal effect; on the % scale 0 is the no-effect control and ±100 the full control effect
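1,000 cells/well; 4 h culture; + compound; + HCVcc-Cre (~0.5 moi); 44 h; luciferase substrate, RT 15 min; read 15 sec.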
FMDV antiviral: antivirals against foot and mouth disease virus; FMDV antiviral cell-based qHTS; Potency, µM (titrated, usually from 57.9 µM), for inactives: at the highest dose activity change, negative = inhibition, hits mostly inhibitors; hit rate 1.2% among 410,000; calls by dose curve; tested in HEK293T cells; further: read-out not given here; potency means the concentration at half of the fitted maximal effect; on the % scale 0 is the no-effect control and ±100 the full control effect; nearly all actives have a fitted effect of over 45% in size
Starred values were filed as active, the others as inactive; ? = inconclusive; . = no result given; ! = a repeat was not active; [ ] = remark or other dose.

SMILES | Marburg entry inh | LASV entry inh | HCMV antiviral | SARS PLpro yeast | HCV inh | FMDV antiviral
Cc1cc(Nc2ccccc2)c2c([N+](=O)[O-])cc(C)c(C)c2n1 | ? | -12% | -81* | -7% | ? | -18%
CCNc1c([N+](=O)[O-])c(=O)n(CC)c2ccccc12 | 1%[46.1 µM] | -1%[46.1 µM] | -17 | 0% | 4% | 24%
COc1ccc(/C=N/NC(=S)Nc2cc(S(=O)(=O)N3CCOCC3)ccc2N2CCOCC2)cc1O | ? | ? | -30 | 14% | 10µM* | ?
Cc1ccc(C)c(N2CCN(C(=O)CC3Sc4ccccc4NC3=O)CC2)c1 (stereo not given) | ? | ? | -26 | -15% | 10µM* | ?
Cc1ccc(NC(=O)/C(Cl)=C\c2ccccc2)cc1 | 7.9µM* | 4.5µM* | -1 | -31% | -5% | -5%
O=C(Nc1ccon1)c1ccc(Cl)c(S(=O)(=O)N2CCCCC2)c1 | -11% | 2% | . | -2% | -25% | -11%
CCN(CC)CCCNC(=O)c1cc2nc3c(c(C(F)(F)F)n2n1)CCc1ccccc1-3 | ? | -3% | ? | 0% | 1.6µM* | -9%
CCS(=O)(=O)N1CCc2cc(C(=O)Nc3ccc(OC)c(Cl)c3)ccc21 | ? | 0%[46.1 µM] | -2 | . | . | -16%
C[C@@H]1CN=C(Nc2ccc(N(C)C)cc2)S1 | 8% | . | . | . | . | .
O=C(NC(=S)Nc1nc(-c2ccc([N+](=O)[O-])cc2)cs1)c1ccco1 | -17% | 12% | -84* | -3% | -4% | 8%
CCC[C@H]1[C@H](NCc2cccs2)CC[C@@]23CCCN2C(=O)CCC[C@@H]13 | . | . | 6 | . | . | .
O=C(Nc1cccc(-c2ccc(N3CCCCC3)nn2)c1)C(F)(F)F | . | . | -4 | -2% | -13% | -62%
Cc1ccccc1NS(=O)(=O)c1cc(C(=O)NCc2ccco2)ccc1C | -7% | 1.6µM* | -30 | -1% | ? | 8%
CCOC(=O)C1CCN(Cc2cnc(Oc3ccc(C(C)(C)C)cc3)s2)CC1 | 3% | 9.2µM* | -10 | -8% | -11% | -28%
COc1ccc(C)cc1NC(=O)CSc1nc2ccccc2nc1N1CC(C)OC(C)C1 (stereo not given) | . | . | 15 | -2% | -15% | ?
COC(=O)C(c1ccccc1)(c1cn(C)c2c(C)cccc12)C(Nc1ccccc1)c1ccccc1 (stereo not given) | . | . | -17 | . | . | .
COc1ccc(CNC(=O)CN(Cc2ccc(Cl)cc2)S(=O)(=O)c2ccccc2)cc1 | ? | ? | -2 | -6% | -12% | 28µM*
COc1ccc(C(=O)NC(=S)Nc2cccc(S(=O)(=O)N3CCOCC3)c2)cc1 | -19%[46.1 µM] | ? | -32 | 3% | 14µM* | 0%
O=C(NCc1ccc(F)cc1Cl)c1cc(=O)[nH]c2ccc(S(=O)(=O)N3CCCCC3)cc12 | . | 1%[46.1 µM] | -14 | . | . | -14%
CCc1noc(C)c1C(=O)Nc1nc(-c2ccc(NC(C)=O)cc2)cs1 | ? | ? | -34 | -3% | 10µM* | 22µM*
O=C(COC(=O)c1ccc(S(=O)(=O)NCc2ccco2)cc1)Nc1ccccc1 | ? | -1% | -2 | 1% | 11% | -11%
CC(C)(C)N1C(=O)[C@H]2[C@H]3[C@H](O)[C@H](O)C/C(=N\OCc4ccccc4)[C@H]3CC[C@H]2C1=O | -9%[14.2 µM] | . | . | . | . | .
Cn1c(-c2ccccc2)nc2cnc(Nc3cccc(OC(F)(F)F)c3)cc21 | . | . | -79* | . | . | .
CCc1ccccc1NC(=O)CC1NCCNC1=O (stereo not given) | 4%[46.1 µM] | -7%[46.1 µM] | 3 | . | . | -13%
O=C(CSc1ncnc2sc3c(c12)CCC3)N1CCOCC1 | 3%[46.1 µM] | -3% | 2 | 7% | ? | -17%
SMILES | Marburg entry inh | LASV entry inh | HCMV antiviral | SARS PLpro yeast | HCV inh | FMDV antiviral
Cc1c(C(=O)c2cccc3ccccc23)c2cccc3c2n1[C@H](CN1CCOCC1)CO3 | 8.9µM* | 21µM* | -98* | . | ? | -29%
Cc1cc(C)c2nc(NCc3ccccc3O)sc2c1 | . | . | -65* | 1% | ? | 41%
COc1ccc(CS(=O)(=O)/C(Cl)=C(/Cl)C(=O)Nc2ccc(OC)nc2)cc1 | 2.8µM* | 6.3µM* | . | -22% | 4µM* | 11µM*
N=c1nc2n(cc1F)C1OC(CO)C(O)C1O2 (stereo not given) | -24% | -21%[46.1 µM] | -99* | . | ? | -18%
O=C(Cn1ncc(Cl)c(Cl)c1=O)NCC1CCCCC1 | ? | 18µM* | -101* | -32% | 2.8µM* | 28µM*
Cc1cccc(C)c1-n1nnnc1C(C1CC1)N1C(=O)C(=O)c2ccccc21 (stereo not given) | . | . | -4 | . | . | .

Bioassay records from PubChem BioAssay.
